Reference: PubChem BioAssay AID1508600 (Functional Genomics Laboratory (NCATS/FGL), 2020)
About 3,700 (7%) of roughly 53,000 sequences were called active. This is one part of a sample in which actives are shown more often than they occur. A number with no mark means an inactive call.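 Rule for the calls: active = gene knockdowns whose robust z-score for IL-1 alpha signal is at least 2 or at most -2, so actives lie on both sides; inactive = the rest.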

Experiment: Components of the Cytosolic LPS Sensing Pathway: Gene Identification via Genome-wide siRNA Screen;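 note: robust z of the log signal after scaling to non-targeting control siRNA wells of the plate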
Conditions: RAW264.7 macrophages, IL-1a HTRF, actives lie on both sides, screened at 100 nM (by protocol), cells primed 5 h with Pam3CSK4 first
Procedure, shortened: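 Supernatant IL-1a by HTRF from RAW264.7 cells primed with Pam3CSK4 (5 hours) and transfected with LipidA (24 hour) after 48h siRNA knockdown at 100 nM; cell viability checked with CellTiter-Glo.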

| Sequence | z-score |
| --- | --- |
| GCAGUUGACAUUUACUCUCTT against Nol10 | 2.36 (active) |
| CCAAAUGAAAUUAGUCCUCTT against Eif5 | -0.347 |
| GGGAGUUUGAUUCUGACUCTT against Ank3 | -0.264 |
| CGGUUAGAGCAUUAAGUUCTT against Lias | 0.817 |
| GGUUUGAAGUGUUGACAUUTT against Fam126a | -0.474 |
| CCUUAUCUAUAACUCUGCUTT against Tirap | -0.772 |
| GGCCAUCAUUGUCACCGUGTT against Adra2a | 0.955 |
| GGUCUCAAGUUUUACAUUCTT against Prss35 | 2.2 (active) |
| GGCUUCCUCAAGAACUUUCTT against Acly | 0.0643 |
| CCCAGAGCAUGCCAUCAACTT against Orm3 | -0.38 |
| GGUGUCUGAUUCUAACAUATT against Catsper4 | 0.589 |
| GGAGAAUAAGCAAAUCCUUTT against Cfap20dc | -0.937 |
| CGGUGUUUGAAAUCGUGCATT against Dgcr6 | 0.533 |
| GCCUCAUUAUGAGUUGGCATT against Olfr1419 | -2.51 (active) |
| GGUGAGUAUAUUCAAGUUATT against Ndor1 | 4.36 (active) |
| GGACAUUGACACUACUCCATT against Cyp2c55 | -0.519 |
| GUUUUAGGCAACCUUGGGUTT against Olfr1038-ps | -0.14 |
| GGAGUCCCAGGACAUGAAATT against Pou5f1 | 0.333 |
| GCUGAUUUCAUUGCAUCCGTT against Olfr483 | 2.12 (active) |
| GGAAGAAAACGCAACUAUATT against Atp1b3 | 0.246 |
| GCUGCACGAUCGGAAUGGUTT against Ssh1 | -0.678 |
| CGCAUAAUGGAUGAGAGGATT against Mef2a | 0.871 |
| CCUUCCUACAACAAGUGUGTT against Galnt1 | 2.02 (active) |
| GCUCGAGAGUACUGUAGGCTT against Kat8 | -2.41 (active) |
| GUAUGAACCUAACACAUUCTT against Vmn1r188 | 0.493 |
| CCUGGCUAUUGGUGAGUGATT against Slc30a3 | 1.9 |
| GCCAAUUGGACCUUAGAAATT against Nup107 | -2.58 (active) |

| Sequence | z-score |
| --- | --- |
| GGUCACAAUGGUUUAAGGATT against Tacr1 | -0.943 |
| GGCAGCACCAUCGUCUAAUTT against 4930432E11Rik | 0.622 |
| GGAGGAUCCUGCUAUUCCATT against 4930583K01Rik | -2.24 (active) |
| GCCUUGGUCCUUAAAUAUATT against Slc7a2 | -0.414 |
| GCCAGUGCAUGAAAGAUAUTT against Kansl1l | -0.772 |
| GAAAAGAAUUCCAGAAGAUTT against Sec61g | 1.19 |
| GGAAAAAGACUUCUAUCACTT against Ly6g6g | -2.03 (active) |
| GGAUAUCAAAGACAAAGCATT against Vps53 | -2.58 (active) |
| GGCCUACAUACUCCUGAAGTT against Ttc21a | -1.28 |
| GGUGACAUGGAUGUAGCAATT against Fcsk | 1.18 |
| GGCCAUGCUGAAAGUAUUUTT against Olfr561 | -1.46 |
| GGAGAUUGUGAGAGCCAUGTT against Kcnab3 | -0.753 |
| GGCCAGUUUAAACCAGUCUTT against Frmd6 | 0.583 |
| GGAACCACACAUGUGUUAATT against Grik2 | -0.281 |
| GCUGAAGACCGACUACAAGTT against Cnih1 | 0.569 |
| GGUAGUGAAAAUGAAGAGUTT against Gtf2h1 | 0.892 |
| GGCUUUUGAUGAGGUAAAATT against Plekho2 | -1.12 |
| GGGAUGAGUUCUUGUAAAUTT against Unc50 | -1.32 |
| GGUUCAUCUGUACAAAAUCTT against Zfp110 | 0.708 |
| GCACCAGCUCUAAUUCAGATT against Herpud2 | 1.48 |
| GCCAUUGACUGUACAGGUUTT against Taar4 | 0.74 |
| GGUGGUGGGUCCAAUUUUUTT against Jpt1 | 0.411 |
| GGCCAUGAGGAAAACAAGATT against Coro7 | -1.01 |
| GGUUCCUCACAAGCAUUCUTT against Olfr818 | 0.276 |
| GGAACUGUGAGACUUUUAGTT against Rabgap1 | 0.532 |
| GCUCGAUAUAAUUUCACACTT against Neto1 | -0.75 |
| GCCCAAUAAAAUUGAAGGGTT against Pmis2 | -0.163 |
